From PubChem
ALOX12 inh = Primary qHTS assay for inhibitors of human arachidonate 12S-lipoxygenase (ALOX12): Round 2. purified 12hLO, xylenol orange hydroperoxide absorbance. Potency, µM (series often up to 108 µM), without a hit: at the highest dose activity change, negative = inhibition, actives largely listed as inhibitors. Polyunsaturated fatty acid lipoxygenase ALOX12 (Homo sapiens), P18054. hit rate 1.1% among 580,000; also: % is scaled to controls: 0 for no effect and ±100 for the full control effect
Target sequence (P18054 whole entry, looked up): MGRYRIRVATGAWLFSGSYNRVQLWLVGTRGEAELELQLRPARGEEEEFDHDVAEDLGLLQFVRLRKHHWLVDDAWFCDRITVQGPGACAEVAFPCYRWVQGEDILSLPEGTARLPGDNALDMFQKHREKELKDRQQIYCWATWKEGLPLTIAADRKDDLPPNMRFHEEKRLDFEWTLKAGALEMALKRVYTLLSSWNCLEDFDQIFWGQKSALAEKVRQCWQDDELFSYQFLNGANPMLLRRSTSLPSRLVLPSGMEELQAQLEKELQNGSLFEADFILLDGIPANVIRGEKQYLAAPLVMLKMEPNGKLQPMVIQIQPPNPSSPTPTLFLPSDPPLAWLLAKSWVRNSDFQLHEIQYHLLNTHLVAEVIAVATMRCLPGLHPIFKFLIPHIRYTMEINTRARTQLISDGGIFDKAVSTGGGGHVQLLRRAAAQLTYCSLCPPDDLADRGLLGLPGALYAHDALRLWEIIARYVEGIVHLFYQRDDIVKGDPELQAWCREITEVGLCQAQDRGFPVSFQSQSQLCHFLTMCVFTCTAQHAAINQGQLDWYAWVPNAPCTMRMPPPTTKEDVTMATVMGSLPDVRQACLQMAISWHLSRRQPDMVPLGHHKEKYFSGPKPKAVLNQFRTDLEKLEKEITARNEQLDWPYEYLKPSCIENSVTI
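Purified human 12hLO at 150 nM in 25 mM Hepes, 0.01% Triton X-100, pH 7.0, preincubated 15 min at room temperature with compound. Reaction started with 40 uM arachidonic acid, 30 min at room temperature. Hydroperoxide measured by Fe-xylenol orange, 573/405 nm absorbance ratio.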
KB-V1 MDR tox = qHTS assay for MDR1-selective chemotherapeutics: Primary screen using the drug-selected MDR subline cells KB-V1. hit rate 3.4% among 400,000. Potency, µM (highest dose often 46.1 µM), usual class: cytotoxic. KB-V1 MDR cells viability, CellTiter-Glo, 72 h; also: % is scaled to controls: 0 for no effect and ±100 for the full control effect; nearly all actives have a fitted effect of over 60% in size
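Cytotoxicity via CellTiter-Glo luminescence after 72 h compound exposure at 37 degrees C. Cells: drug-selected KB-V1 line, DMEM phenol-red free plus 10% FBS. Compounds tested at multiple concentrations; normalized data fitted to concentration-effect curves.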
SW480 rereplic = A quantitative high throughput screen for small molecules that induce DNA re-replication in SW480 colon adenocarcinoma cells. Potency, µM (highest dose often 46.1 µM), for the others: top-dose re-replication activation, usual class: activators. AID 624297, 2012. hit rate 1.8% among 340,000. SW480 DNA re-replication, Hoechst DNA content imaging, 48 h; also: % of control where 0% means no effect; nearly all actives have a fitted effect of over 55% in size
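SW480 cells exposed to compounds for 48 hr at 37 C, 5% CO2, then Hoechst-stained 40 min. Nuclear DNA content imaged by fluorescence scanning (405 nm excitation, 500-530 nm emission); re-replication scored as increased high-intensity nuclei.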
KB-3-1 tox = qHTS assay for MDR1-selective chemotherapeutics: Primary screen using the parental adenocarcinoma cell KB-3-1. KB-3-1 viability, CellTiter-Glo ATP luminescence, 72 h. Potency, µM (series often up to 46.1 µM), actives largely listed as cytotoxic. hit rate 1.4% among 400,000. AID 1347075, 2019; also: % is scaled to controls: 0 for no effect and ±100 for the full control effect; nearly all actives have a fitted effect of over 60% in size
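Screening of KB-3-1 cells (DMEM, 10% FBS, phenol-red free) ran from lowest to highest compound concentration; after 72 h at 37 °C viability was read luminescently and curves fitted.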
PINK1 expr mod = A Quantitative High throughput Screen to Identify Chemical Modulators of PINK1 Expression. PINK1 immunofluorescence, high-content cytometry, 24 h. AID 624263, 2012. Potency, µM (top dose mostly 76.6 µM), for the others: at the top dose activation (PINK1 increase), hits mostly activators. hit rate 0.2% among 410,000; active = well fitted activation curve with a large enough effect; inconclusive = small, poorly fitted or top-dose-only effect; cell line not stated here; also: % of control where 0% means no effect; nearly all actives have a fitted effect of over 65% in size
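Compound titrations (5 concentrations, 24 h) on a stable cell line; DMSO and CCCP controls. Endpoint: fixed-cell PINK1 immunofluorescence with mitochondrial, cell and nuclear markers, scanned by microplate cytometer.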
MCF10A rerep = A quantitative high throughput screen for small molecules that induce DNA re-replication in MCF 10a normal breast cells | hit rate 2.9% among 350,000 | Potency, µM (series often up to 46.1 µM), without a hit: at the top dose activity, positive = re-replication, most hits filed as activators | AID 624296, 2012 | MCF 10A DNA re-replication, Hoechst nuclear intensity, 48 h; also: % of control where 0% means no effect; nearly all actives have a fitted effect of over 50% in size
* = called active by the depositor; i = inactive; ? = inconclusive; nt = not tested or not shown; ! = not confirmed by another sample; [ ] = remark or other dose. Only some compounds are listed: those with a hit (about 5.8% of all), similar ones and a draw of the others. Unless noted, calls follow the shape of the dose curve; as a rule, active = well fitted curve in the direction sought with a large enough effect; inconclusive = small, poorly fitted or top-dose-only effect, or another doubt; inactive = no such curve, though single readings can be large; an effect the other way counts as inactive or inconclusive. Potency is read from the fitted curve at half-maximal effect.

SMILES	ALOX12 inh	KB-V1 MDR tox	SW480 rereplic	KB-3-1 tox	PINK1 expr mod	MCF10A rerep
COc1cccc(C(=O)N2CCOc3ccc(CN4CCc5ccccc5C4)cc3C2)c1	49%	nt	nt	nt	nt	nt
O=C(CSc1nnnn1-c1ccc2c(c1)OCO2)NCc1ccccc1	-2%	12µM*	16µM*	7.3µM*	7%[38.3 µM]	26%
COc1ccc(CN2C(=O)c3ccccc3C(/C=N\OCc3ccc(F)cc3)C2=O)cc1 (centres undefined)	-17%	16µM*	-1%	?	?	7%
CCCC(=O)N1CCn2c(nnc2[C@@H]2C[C@@H](O)CN2Cc2ccccc2)C1	21%	nt	nt	nt	nt	nt
Cc1cc(NC(=O)c2cccc(S(=O)(=O)N3CCCCCC3)c2)n(-c2ccccn2)n1	-18%	?	5%	i	4%	-6%
CCN(CC)S(=O)(=O)c1cccc(NC(=O)COc2ccc(Cl)cc2Br)c1	0%	21µM*	13%	?	14%	16%
COc1ccc(CCNC(=O)CCc2c(C)nc3cc(-c4ccccc4)nn3c2C)cc1OC	-19%	i	nt	i	1%	nt
COC(=O)CNC(c1ccccc1)c1cc(Br)ccc1NS(=O)(=O)c1ccc(C)cc1 (centres undefined)	2%	5.8µM*	4%	i	1%	9%
O=[N+]([O-])c1ccc2nc(NS(=O)(=O)c3ccc(F)cc3)sc2c1	?	?	?	?	22%	7.3µM*
COc1cccc(C(c2c(C)[nH]n(-c3ccccc3)c2=O)c2c(C)[nH]n(-c3ccccc3)c2=O)c1O	?	i	3%	i	1%	8%
Oc1c(Cl)cc(Cl)cc1C1=NNC(c2ccc(Cl)cc2)C1 (centres undefined)	nt	?	?	i	4%	16µM*
COC(=O)c1ccc(C(=O)NC2CCCc3c2cnn3-c2ccc(C)c(C)c2)cc1 (centres undefined)	i	5.2µM*	6.5µM*	1.6µM*	?	2.3µM*
O=C(Nc1ccc2c(ccn2CCN2CCOCC2)c1)C1CCC1	3%	nt	nt	nt	nt	nt
Cc1noc(-c2ccc(OCc3ccc(F)cc3)cc2O)c1-c1ccccc1	-1%	nt	nt	nt	nt	nt
C=CCc1ccc(OCCOc2cccc3ccc(C)nc23)c(OC)c1	?	?	?	?	4%[38.3 µM]	12µM*
COC(=O)C1=C(C(=O)OC)C(c2cc(Cl)ccc2O)c2sc(=O)[nH]c2S1 (centres undefined)	nt	i	2%	i	?	-3%
COC(=O)c1cn(NC(=O)/C=C/c2cc(OC)ccc2OC)c(=O)c2ccccc12	4%	8.2µM*	3%	i	-1%	-31%
CC(Nc1ccc(N2CCCC2=O)cc1)c1nc(C(C)(C)C)no1 (centres undefined)	6%	nt	nt	nt	nt	nt
COc1cccc(C2CC(=O)Nc3cc(OC)c(OC)cc32)c1 (centres undefined)	9%	i	?	i	-1%	-16%
Nc1nc2c(s1)C(c1ccc(F)cc1F)CC(=O)N2 (centres undefined)	13µM*	nt	nt	nt	nt	nt
Cc1ccc(OCC(=O)N2CCc3ccccc3C2)c(C)c1	-21%	i	1%	i	4%	-2%
CC(=O)C1=C(O)C(=O)N(CCc2c[nH]c3ccccc23)C1c1ccccc1 (centres undefined)	?	i	-139%	i	0%	6%
CC(NC(=O)c1ccnc(C(C)(C)C)c1)c1ccccc1 (centres undefined)	-1%	18µM*	10%	?	-32%[38.3 µM]	6%
C=CCn1c(-c2cccn(Cc3ccc(Cl)cc3Cl)c2=O)n[nH]c1=S	45µM*	15µM*	20%	?	-15%[38.3 µM]	0%
NNC(=O)/C(=C\c1ccco1)NC(=O)c1ccco1	9%	i	?	i	14%	21µM*
SMILES	ALOX12 inh	KB-V1 MDR tox	SW480 rereplic	KB-3-1 tox	PINK1 expr mod	MCF10A rerep
COc1ccc(-c2noc([C@@H]3Cc4nc[nH]c4CN3C(=O)Nc3ccc(Cl)cc3)n2)cc1	12%	nt	nt	nt	nt	nt
O=[N+]([O-])c1ccc2nc(NN=Cc3ccc(O)cc3)sc2c1	-14%	?	21µM*	i	0%	9.2µM*
CCCn1cc(NC(=O)C2CC(c3cccc(Br)c3)=NO2)cn1 (centres undefined)	11%	i	16µM*	i	5%[38.3 µM]	23µM*
O=C(CSc1ncn(-c2ccccc2)n1)Nc1nc2ccccc2s1	?	18µM*	19%	i	2%[38.3 µM]	?
COCCNC(=S)N/N=C/c1c2ccccc2cc2ccccc12	40µM*	i	18µM*	i	?	15µM*
CCOc1ccc(NC(=S)Nc2cc(-c3ccccc3)[nH]n2)cc1	?	15µM*	4%	i	5%	-5%
Cc1ccc(C(=O)NNC(=O)c2ccc(S(=O)(=O)N3CCCCC3)cc2)cc1	-13%	i	16µM*	i	2%	?
O=C(CN1CCC(n2nnc3cc(F)ccc32)CC1)NCCc1ccccc1	-21%	?	-7%	i	0%	8%
O=C(NCCC1CCCCN1S(=O)(=O)c1cccs1)C(=O)Nc1cccc(F)c1 (centres undefined)	-10%	16µM*	-3%	i	-1%	?
COc1ccc(Sc2nnc(Cc3ccccc3)c3ccccc23)cc1	?	?	?	i	4%[38.3 µM]	9.2µM*
O=S(=O)(CCNCCc1ccccc1)NCc1ccccc1	-3%	i	33%	i	-1%	-5%
COc1cccc(CC(NC(C)=O)C(=O)NC2CCN(c3c(Cc4ccccc4)c(C)nc4ncnn34)CC2)c1 (centres undefined)	2%	i	23µM*!	?	2%	?
Cc1nn(-c2ccccc2)c(C)c1/C=N/NC(=O)CSc1nnc(-c2ccccc2)n1-c1ccc(Cl)cc1	-3%	i	-4%	i	2%	?
Cc1cc(C(=O)N/N=C/c2cccs2)cs1	-11%	nt	nt	nt	nt	nt
O=c1[nH]c2cc3c(cc2cc1C(c1nnnn1C1CCCC1)N1CCCc2ccccc21)OCCO3 (centres undefined)	3%	i	0%	i	1%	3%
Cc1ccc(CC(=O)N(C)CC(=O)Nc2ccc(N3CCOCC3)cc2)cc1C	-11%	i	0%	i	0%	2%
CCn1c(=O)n(CC(=O)N(C)CC(=O)Nc2ccccc2Br)c2ccccc21	-9%	nt	nt	nt	nt	nt
COc1cc(CC(=O)Nc2cccc(S(=O)(=O)N(C)c3ccccc3)c2)cc(OC)c1OC	30%	i	-1%	?	2%	9%
O=C(CSc1nc2nc[nH]c2c(=O)[nH]1)NCc1ccc(F)cc1	7%	nt	nt	nt	nt	nt
O=C(c1ccccc1Oc1ccc(C(F)(F)F)cc1[N+](=O)[O-])N1CCOCC1	5%	i	-1%	i	1%	8%
Cc1cccc2c(C(=O)N3CCN(c4ccccn4)CC3)cc(-c3cccc(Br)c3)nc12	203%	?	16µM*	?	2%	-6%
CSc1ccc(-c2nnn(CC(=O)Nc3sc4c(c3C#N)CCC(C(C)(C)C)C4)n2)cc1 (centres undefined)	?	i	nt	i	2%	nt
